# Results reported in PubChem BioAssay (NCI).
# About 83,000 compounds went through this panel and 20% of them were active in at least one assay; those are over-represented in the sample as a whole.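 The endpoint reported here, percent growth, reads 100 for growth as untreated, 0 for no net growth and -100 for all cells dead.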 Unmarked numbers belong to inactive results. Activity calls are given as the source filed them. The calls were made as follows: active = growth percent below 10; inactive = the rest.
# Assays:
# Assay in all cases: NCI-60 one-dose screen, 48 h (100 = growth as untreated, 0 = no growth, -100 = all killed)
# Conditions in all cases: 10 µM unless noted
# [1] = test system: DU-145 prostate
# [2] = test system: K-562 leukemia
# [3] = test system: MALME-3M melanoma
# [4] = test system: MDA-MB-231 breast
# [5] = test system: RXF 393 renal
# [6] = test system: SF-268 CNS
# [7] = test system: SF-295 CNS
# [8] = test system: SF-539 CNS
# [9] = test system: UACC-257 melanoma
# [10] = test system: M14 melanoma
# [11] = test system: HCT-15 colon
# [12] = test system: HT29 colon
# [13] = test system: SNB-75 CNS
# [14] = test system: SNB-19 CNS
# [15] = test system: U251 CNS
# [16] = test system: PC-3 prostate
# [17] = test system: SK-MEL-5 melanoma
# [18] = test system: UACC-62 melanoma
# [19] = test system: LOX IMVI melanoma
# [20] = test system: SK-MEL-28 melanoma
Structure (SMILES),growth [1],growth [2],growth [3],growth [4],growth [5],growth [6],growth [7],growth [8],growth [9],growth [10],growth [11],growth [12],growth [13],growth [14],growth [15],growth [16],growth [17],growth [18],growth [19],growth [20]
O=C1/C(=C/c2ccc(Br)cc2)C=C(c2ccccc2)N1CCc1ccccc1,54.1%,75.5%,50.5%,24.8%,31.5%,33.7%,-25.6% (active),36%,43.7%,49.9%,69.7%,32.5%,-34.3% (active),6.97% (active),6.97% (active),22.1%,77.1%,46.6%,42.2%,70.2%
O=C(NCCCNc1cc(-c2cn(-c3ccccc3)nc2-c2cccc(O)c2)ccn1)c1ccccc1,49.7%,-4.2% (active),-5.89% (active),-6.57% (active),24%,44.1%,12%,27.3%,-49.2% (active),3.42% (active),1.17% (active),-2.39% (active),23.1%,65.7%,27.9%,27.2%,-37.8% (active),23.6%,17.3%,4.17% (active)
Cc1cc(NCc2cc(Nc3ccnc4cc(Cl)ccc34)ccc2F)nc(N2CCOCC2)n1,23.8%,4.21% (active),-0.307% (active),19.1%,-3.51% (active),42.4%,-71.6% (active),-29.4% (active),50.8%,-22.9% (active),12.4%,8.57% (active),-22.2% (active),56.1%,-48% (active),37.5%,28.4%,4.01% (active),-78.4% (active),5.36% (active)
NNC(=O)c1nc(N)n(-c2ccc(S(N)(=O)=O)cc2)n1,92.8%,96.5%,97.8%,88.6%,110%,93.3%,109%,89.2%,97.2%,94.4%,107%,99.9%,92.5%,96.4%,88.8%,89.7%,96.9%,99.2%,93.3%,108%
c1coc(-c2c3ccc(=[N+]4CCCCC4)cc-3oc3cc(N4CCCCC4)ccc23)c1,-96.2% (active),-49.9% (active),-71.9% (active),-56.5% (active),-93.8% (active),-83.4% (active),-75.2% (active),-93.3% (active),-75.4% (active),-94.3% (active),-80.7% (active),-80.9% (active),-67.8% (active),-93.2% (active),-85.2% (active),-73.8% (active),-90.7% (active),-81.3% (active),-87.2% (active),-88.7% (active)
Cc1ccc(C2SCC(=O)N2Cc2ccccc2)cc1 (stereo not drawn),118%,110%,93.3%,98.3%,114%,115%,95%,109%,97.7%,104%,100%,96.9%,95.1%,98.9%,97.6%,92.1%,105%,91.7%,97.9%,106%
COc1cc(C2CC(c3cc(OC)c(OCCCOc4ccc(-n5c(/C=C/c6ccccc6)nc6ccccc6c5=O)cc4)c(OC)c3)=NO2)cc(OC)c1OC (stereo not drawn),120%,78.7%,143%,110%,116%,107%,81%,108%,106%,127%,84.7%,104%,86.9%,110%,103%,79.4%,95.6%,82.6%,94.6%,104%
CC1(C)OC2C(CO[Si](C)(C)C(C)(C)C)OC(n3c(I)c(C#C[Si](C)(C)C)c(=O)[nH]c3=O)C2O1 (stereo not drawn),107%,67.5%,109%,98%,-32.9% (active),108%,140%,105%,91.3%,106%,93%,-32.6% (active),-71.4% (active),105%,88.4%,91.4%,95.9%,92.8%,86.6%,-53.9% (active)
COc1ccc(NC(=O)CSc2nc(C)c(C(C)=O)n2-c2ccc(Cl)cc2)cc1,116%,109%,96%,59.7%,94.5%,102%,93.3%,96.2%,101%,97%,78.4%,84.2%,84.7%,90.9%,105%,96.3%,93.7%,70.2%,91%,91.7%
O=C(CSc1nnc(-c2ccc(NC(=O)c3cccnc3)cc2)o1)Nc1cccc(Br)c1,102%,66.3%,93.1%,93%,111%,102%,87.2%,70.6%,102%,101%,90.6%,107%,72.1%,62.9%,68.7%,82.8%,92.9%,104%,93.6%,110%
COc1ccc(Cl)cc1NC(=O)C(Br)C(Br)C(=O)O (stereo not drawn),97.2%,-27% (active),46.2%,46.2%,44.4%,19.7%,99.8%,77.7%,60.8%,75.9%,67.5%,108%,103%,122%,49.9%,56.3%,-82.2% (active),7.23% (active),-69.8% (active),60.1%
O=C(Nc1ccc(Cl)cc1)Nc1ccc(Cl)c(C(F)(F)F)c1,20.2%,-10.2% (active),-30.7% (active),-4.47% (active),33.6%,21.3%,-28.2% (active),4.38% (active),2.84% (active),11.8%,8.11% (active),18.9%,41.3%,13%,4.41% (active),-8.98% (active),–,23.9%,3.49% (active),19.1%
O=Cc1ccc(O)c2ncccc12,41.9%,-23.6% (active),19%,54.2%,76.6%,19.1%,29.2%,25.1%,27.9%,21.4%,22.9%,87.7%,73.9%,68.1%,25.3%,16.6%,–,45.1%,-68.5% (active),–
Cn1ccc2c(c1=O)C(=O)c1nccc3c1c-2nc1ccccc13,-88.3% (active),-46.6% (active),89.3%,-85.5% (active),40.8%,-69.2% (active),-66% (active),-28.9% (active),108%,82.9%,-61.4% (active),-76.7% (active),60.2%,-74.4% (active),-92.9% (active),-44.8% (active),–,91.7%,-98.4% (active),106%
N#Cc1c2c(nn(-c3ccccc3)c1=O)C(O)=C([N+](=O)[O-])C(c1ccccc1)C2 (stereo not drawn),26.2%,41%,86.1%,71.1%,49.7%,88%,98.9%,83%,87.7%,86.1%,54.7%,94.1%,90.6%,84.2%,57.7%,80.5%,–,84.6%,17.9%,96.4%
CCOC(CN=Cc1cc(C)c2[nH]c3ccccc3c2c1C)OCC,101%,95.1%,124%,108%,102%,92.5%,92.4%,100%,90.3%,94.4%,97.8%,108%,88.9%,91.9%,89.5%,101%,–,71.3%,96.3%,–
